Laboratory results: PubChem BioAssay (NCATS)
Inconclusive results are not listed. Values without a mark were called inactive. The source made the active and inactive calls. Calls follow the shape of the dose curve; as a rule, active = well fitted cell-killing curve with a large enough effect; inconclusive = small, poorly fitted or top-dose-only effect; inactive = flat fitted curve, though single readings scatter.

Experiment: Cellular viability qHTS for adrenocortical cancer (ACC) cell line SW-13 (AID 1963989); also: nearly all actives have a fitted effect of over 65% in size;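 as to activity (max response): cells grown in serum-free medium with ITS supplement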
Conditions: SW-13 ACC cells viability, CellTiter-Glo, 48 h; activity (max response): active compounds read low
Procedure, shortened: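 48 h treatment, SW-13 in ITS/DMEM serum-free; doses up to 46 uM; readout CellTiter-Glo luminescence; curve fit four-parameter logistic.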
% is scaled to controls: 0 for no effect and ±100 for the full control effect; potency is read from the fitted curve at half-maximal effect.

SMILES | activity (max response) [%] | Potency
COC1=C2C[C@H](C)C[C@H](OC)[C@H](O)[C@@H](C)/C=C(/C)[C@H](OC(N)=O)[C@@H](OC)/C=C\C=C(\C)C(=O)NC(=CC1=O)C2=O | -3.63 | 
Cc1ccc(Nc2cc(N[C@@H]3CCCC[C@@H]3N)nnc2C(N)=O)nc1C | -5.27 | 
CCc1c(C)[nH]c2c1C(=O)C(CN1CCOCC1)CC2 (stereo not given) | 7.75 | 
CCCCC1C(=O)N(c2ccccc2)N(c2ccccc2)C1=O | -21.3 | 
Cc1c(Cn2ccnc2)c2ccccc2n1CCC(=O)O | 15.3 | 
CC(=O)OCC(=O)[C@H]1CC[C@H]2[C@@H]3CCC4=CC(=O)CC[C@]4(C)[C@H]3CC[C@]12C | 2.66 | 
Cc1cc(CC(=O)O)c(C)n1-c1ccc(Cl)cc1 | 4.84 | 
C/C(O)=C(\C#N)C(=O)Nc1ccc(C(F)(F)F)cc1 | -8.43 | 
C#CCN(C)CCCOc1ccc(Cl)cc1Cl | -17.3 | 
Cc1ccc(CCn2c3c(c4cc(Cl)ccc42)CN(C)CC3)cn1 | -12.3 | 
COC(=O)[C@H]1[C@H]2C[C@@H]3c4[nH]c5cc(OC)ccc5c4CCN3C[C@H]2C[C@@H](OC(=O)c2cc(OC)c(OC)c(OC)c2)[C@@H]1OC | -15.6 | 
O=C(O)CNC(=O)c1ccccc1 | 6.31 | 
Nc1cc(COc2c(Cl)cc(C[C@H](N)C(=O)O)cc2Cl)c2oc(-c3ccccc3)nc2c1 | 4.08 | 
C[C@]12CC[C@H]3[C@@H](CCC4=CC(=O)CC[C@@]43C)[C@@H]1CC[C@@H]2C(=O)CO | -8.44 | 
CC(CC1c2ccccc2CCc2ccccc21)CN(C)C (stereo not given) | -20.3 | 
C[C@@H](O[C@H]1OCCN(Cc2n[nH]c(=O)[nH]2)[C@H]1c1ccc(F)cc1)c1cc(C(F)(F)F)cc(C(F)(F)F)c1 |  | 18.4 µM (active)
CCOC(=O)Nc1ccc2c(c1)N(C(=O)CCN1CCOCC1)c1ccccc1S2 | -13.5 | 
O=C1C(CCS(=O)c2ccccc2)C(=O)N(c2ccccc2)N1c1ccccc1 (stereo not given) | 7.53 | 
CC1=C(C(=O)OC(C)C)C(c2cccc([N+](=O)[O-])c2)C(C(=O)OC2CN(C(c3ccccc3)c3ccccc3)C2)=C(N)N1 (stereo not given) | -4.04 | 
CC(C)=CCC/C(C)=C/CC/C(C)=C/CSc1ccccc1C(=O)O | -19.3 | 

SMILES | activity (max response) [%] | Potency
CCCNC(=O)c1cn2ncnc(Nc3cc(C(=O)NC4CC4)ccc3C)c2c1C | 7.33 | 
CCOC(=O)C(=O)CCc1ccccc1 | 6.65 | 
Cc1cc(O)c2c(O)c3c(O)cccc3cc2c1 | -2.49 | 
O=S(=O)(O)c1ccc2cc(N=Nc3cc(S(=O)(=O)O)c4cccnc4c3O)ccc2c1 | -15.7 | 
O=C(/C=C/N1C[C@H]2C[C@@H]1CN2c1ccccn1)c1ccccc1O | -11.7 | 
Cn1ncc(Cl)c1-c1cc(C(=O)N[C@H](CN)Cc2cccc(F)c2)sc1Cl | -8.31 | 
CC1Cc2ccccc2N1C(=O)Cc1nc(N2CCOCC2)cc(=O)[nH]1 (stereo not given) | -14.8 | 
CCOC(=O)COc1ccc2c(C)c(CCN(CC)CC)c(=O)oc2c1Cl | 0.298 | 
O=c1c(-n2ccnn2)c[nH]n1-c1cc(N2CCOCC2)ncn1 | -5.69 | 
O=C(NC1CCN(CCc2c[nH]c3ccccc23)CC1)c1ccccc1 | -18.1 | 
CCCCCCCCCCCCCCCCCCNC(=O)OC1CCN(C(=O)OC[C@H](COC(=O)N(Cc2cccc[n+]2CC)C(=O)c2ccccc2OC)OC)CC1 |  | 7.31 µM (active)
C/C=C/CC(C)C(O)C1C(=O)NC(CC)C(=O)N(C)CC(=O)N(C)C(CC(C)C)C(=O)NC(C(C)C)C(=O)N(C)C(CC(C)C)C(=O)NC(C)C(=O)NC(C)C(=O)N(C)C(CC(C)C)C(=O)N(C)C(CC(C)C)C(=O)N(C)C(C(C)C)C(=O)N1C (stereo not given) | -11.5 | 
Cc1c(F)cc(C(=O)NC2CC2)cc1-c1c(F)cn2c(C(C)(C)C)nnc2c1F | -10.3 | 
O=[N+]([O-])c1ccc(/C=N\O)o1 | -5.61 | 
CONC(=O)Nc1ccc(-c2sc3c(c2CN(C)C)c(=O)n(-c2ccc(OC)nn2)c(=O)n3Cc2c(F)cccc2F)cc1 | -5.64 | 
Nc1ccc(S(=O)(=O)Nc2ccccc2)cc1 | 5.64 | 
C[C@H](Nc1ncnc2nc[nH]c12)c1cc2ccc(F)cc2nc1-c1ccccn1 | -8.13 | 
NC(=O)C(=O)N/N=C/c1ccc([N+](=O)[O-])o1 | -15.1 | 
CN(C)c1ccc(C(=C2C=CC(=[N+](C)C)C=C2)c2ccccc2)cc1 |  | 0.82 µM (active)
CCC[C@H](NC(=O)[C@@H]1[C@H]2CCC[C@H]2CN1C(=O)[C@@H](NC(=O)[C@@H](NC(=O)c1cnccn1)C1CCCCC1)C(C)(C)C)C(=O)C(=O)NC1CC1 | -27.4 | 
